Whole data set: some 33,000 sequences, median “E-score (-0.5 to 0.5)” near -0.013, cut for the highest 2% near 0.3. What follows is part of a selection rich in the highest values, with near analogues and random picks from the rest.
target: T1, Msn1 (UniProt P22148); experiment: PBM E-score (8-mer binding enrichment) (E-score (-0.5 to 0.5)); higher = stronger / more preferred TF binding; conditions: protein concentration: 200 nM; construct: GST-full length
T1 sequence: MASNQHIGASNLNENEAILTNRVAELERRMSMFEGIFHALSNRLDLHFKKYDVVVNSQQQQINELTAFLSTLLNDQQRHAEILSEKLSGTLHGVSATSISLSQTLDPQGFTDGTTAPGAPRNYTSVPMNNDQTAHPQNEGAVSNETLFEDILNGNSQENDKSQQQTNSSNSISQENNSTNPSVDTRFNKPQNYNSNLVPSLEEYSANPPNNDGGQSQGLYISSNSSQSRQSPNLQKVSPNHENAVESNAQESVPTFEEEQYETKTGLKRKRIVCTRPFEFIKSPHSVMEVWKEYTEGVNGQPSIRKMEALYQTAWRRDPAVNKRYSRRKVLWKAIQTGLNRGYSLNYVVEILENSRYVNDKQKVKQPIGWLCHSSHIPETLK
Experimental: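 Universal 'all 10-mer' protein binding microarrays (Agilent AMADID 015681) probed with GST-tagged S. cerevisiae TFs (full-length or DBD) made by in vitro transcription/translation (PURExpress), about 100-200 nM. Bound TF was detected with fluorescent anti-GST. Each ungapped 8-mer (which stands for itself and its reverse complement) is scored by the PBM enrichment score (E-score), a modified Wilcoxon-Mann-Whitney statistic from -0.5 to +0.5, computed with the Universal PBM Analysis Suite. Scale: above 0.35 generally sequence-specific binding.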

| Sequence | PBM E-score |
| --- | --- |
| AGGACAGC | 0.078 |
| CCTTGTCC | 0.449 |
| AACAATAC | 0.158 |
| CCTTTGCC | -0.104 |
| CGCCTGGA | -0.0478 |
| GTCTGAAA | 0.241 |
| ACGAAGCT | -0.0736 |
| ACGAGCTC | -0.0205 |
| AAGCCAGA | 0.00654 |
| GTCGCGAA | 0.141 |
| TAGGGAAA | -0.0483 |
| CCGAAAAC | 0.0665 |
| GCGCAGAA | 0.0474 |
| CGGCCACG | -0.189 |
| GTCCAAAA | 0.318 |
| ACATTTCT | 0.204 |
| ACGTGTCC | 0.455 |
| CTGTCTAC | -0.0627 |
| CCCCAATC | -0.222 |
| AGAATGTG | -0.172 |
| CGTGTACA | 0.277 |
| TATATGCA | 0.102 |
| GGGGCCAC | -0.325 |
| AGAGGTTG | -0.182 |

| Sequence | PBM E-score |
| --- | --- |
| ACACATTA | 0.0185 |
| AATAATAT | 0.33 |
| GCGACAGA | 0.144 |
| CACAAGCC | -0.139 |
| AAATGTAA | 0.238 |
| AGACATTG | 0.402 |
| GCATCCAA | -0.225 |
| ACAGACCG | -0.128 |
| GCTACCGA | -0.00569 |
| ATGTCTTA | 0.423 |
| CACATACC | 0.0401 |
| GATCGGCC | -0.0564 |
| ACATGTTA | 0.199 |
| GGTGTCGA | -0.0245 |
| GTGACTGA | 0.0999 |
| CTTTATAA | 0.177 |
| AACATAGC | 0.13 |
| AACATGAT | 0.173 |
| CTCTGTAC | 0.0138 |
| CAACGGAC | 0.121 |
| CGGACAGA | 0.302 |
| GAGGACAA | 0.466 |
| GACTGCAA | -0.16 |
| ATATGTTA | -0.0436 |

| Sequence | PBM E-score |
| --- | --- |
| CTGTGACA | 0.316 |
| GTGTCCGA | 0.37 |
| GAGATGAA | 0.024 |
| GATGTCAA | 0.0785 |
| CGCCTGAC | -0.0177 |
| CCGTTGAA | 0.00808 |
| ATATGGAC | 0.356 |
| GGGTGTCA | -0.0869 |
| ATGTCCGG | 0.457 |
| CGCTTGTC | 0.345 |
| CCGAGACA | 0.319 |
| ATCGCGTA | -0.176 |
| CGTGACAA | 0.309 |
| AAGCCGCA | -0.0983 |
| ACTCCCTG | -0.28 |
| AAAATGCT | 0.0679 |
| TCACAAAA | 0.119 |
| CTACATAA | -0.237 |
| AACAAAGC | -0.00117 |
| GATTGTAA | 0.0176 |
| AAAAGTAC | 0.366 |
| GTCTCAAC | 0.136 |
| CTACCAAA | -0.0795 |
| GGTCTGAA | 0.0803 |

| Sequence | PBM E-score |
| --- | --- |
| CGACATTC | 0.332 |
| CGGTACAC | 0.123 |
| GAGGATCC | -0.0362 |
| ATGTTCAA | 0.185 |
| AGAGGACT | -0.21 |
| GTCAGAGA | 0.0303 |
| CCAGGACG | 0.109 |
| TAGTACAA | 0.321 |
| CTAGTAGC | -0.165 |
| CTGTCCTC | 0.197 |
| AAAATTCG | 0.232 |
| AATTTCAG | 0.127 |
| AAATCTCC | -0.234 |
| AACATCCC | 0.0693 |
| GCATGTCC | 0.459 |
| TACCCGCA | -0.0605 |
| TGGGAGAA | -0.209 |
| AACTTTGA | 0.12 |
| ATCCTACA | -0.189 |
| CATTGTAC | 0.0768 |
| AAACATTG | -0.00791 |
| CTTTTGTA | 0.3 |
| ATTGTTCG | 0.259 |
| GATGGAAA | -0.126 |
